# The campaign covered roughly 220,000 compounds. About 930 (0.42%) were called active. For the sample, actives were picked, then their nearest neighbours and some compounds at random. Unmarked numbers belong to inactive results. No stated cut-off is given here; in the data, active means inhibition above about 50%; inactive means the rest.
# Molecular target: Glycoprotein 42 (Epstein-Barr virus (strain AG876)) (UniProt Q1HVG2)
# Assay: Epstein-Barr virus gp42 inhibitors, primary screen, biochemical, uHTS, fluorescence polarization (AID 1085)
# Conditions: Fluorescence polarization binding assay, mP read-out; stronger effect = higher value; tested at 21.74 µM
# Glycoprotein 42 (Epstein-Barr virus (strain AG876)), sequence (Q1HVG2 whole entry, looked up): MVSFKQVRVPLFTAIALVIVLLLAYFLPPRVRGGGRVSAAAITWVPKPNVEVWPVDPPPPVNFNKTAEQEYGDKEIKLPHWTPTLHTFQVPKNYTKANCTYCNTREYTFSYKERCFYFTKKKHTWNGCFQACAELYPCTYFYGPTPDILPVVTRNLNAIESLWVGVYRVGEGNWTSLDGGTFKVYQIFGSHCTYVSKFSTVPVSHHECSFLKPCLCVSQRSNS
row,SMILES,inhibition
1,CCCC[C@@H]1CN=C(N)N1CCc1cc(C(F)(F)F)cc(C(F)(F)F)c1,-11.3%
2,COc1cc(C(F)(F)F)nc2c(Br)c(C(C)(C)C)nn12,-5.73%
3,O=C(c1[nH]ncc1-c1ccc(Cl)cc1)C1CO1 (stereo not drawn),-0.17%
4,O=C1c2cccc3c([N+](=O)[O-])ccc(c23)C(=O)N1CC1CCCO1 (stereo not drawn),64.2% (active)
5,CC[N+]1(CC)CC2=Cc3ccccc3CC2C1 (stereo not drawn),-0.55%
6,Cc1ccc(-c2nnc(SCC(=O)N/N=C/c3cccs3)n2-c2ccc(C)cc2)cc1,-4.61%
7,CCN(CC)c1ccc2c(Nc3ccccc3)c(C=O)c(=O)oc2c1,-27.9%
8,COc1ccc(OCC(=O)NN2Cc3ccccc3C2=N)cc1,-18.4%
9,CN(C)c1ccc(NC(=S)N(CCc2ccccc2)C2CC(=O)N(c3c(Cl)cccc3Cl)C2=O)cc1 (stereo not drawn),-7.96%
10,Cc1ccc(C)c(SCc2nc3sc(C(=O)O)c(C)c3c(=O)[nH]2)c1,-9.06%
11,N#C/C(=C\c1ccccc1C(F)(F)F)C(=O)Nc1ccccc1F,-19.9%
12,CC(=O)Nc1ccc(S(=O)(=O)N2CCN(C(=O)c3ccccc3F)CC2)cc1,-7.73%
13,CCOC(=O)N1CCN(Cc2nc(Cc3cccc(C(F)(F)F)c3)no2)CC1,5.02%
14,O=C(Nc1ccc(N2CCN(C(=O)c3ccccc3)CC2)c(Cl)c1)c1ncn[nH]1,-5.31%
15,CN(C)c1ccc(Nc2c3c4c(cccc4n(C)c2=O)C(=O)c2ccccc2-3)cc1,51.7% (active)
16,CC1=C(C(=O)OCc2ccccc2)C(c2ccco2)n2ncnc2N1 (stereo not drawn),4.92%
17,Brc1ccc(-c2csc(N/N=C/c3cccnc3)n2)cc1,2.77%
18,FC(F)(F)Oc1ccc(-c2cn3cccnc3n2)cc1,-6.62%
19,NC(=O)c1sc2nc3c(c(-c4ccccc4)c2c1N)CCC3,68.4% (active)
20,FC(F)(F)c1ccc(-n2cn[nH]c2=S)cc1,-0.1%
21,C(=N\N1CCN(c2ccccn2)CC1)/C1=C(N2CCOCC2)C(=C/c2ccccc2)/CC1,22.4%
22,CC(C)(C)c1ccc(/C=C/C(=O)Nc2ncccn2)cc1,-8.99%

row,SMILES,inhibition
1,Cc1cccc(NC(=S)NC23CN4CN(CN(C4)C2)C3)c1,-1.99%
2,O=C(N/N=C/c1ccco1)c1csc2c1CCCC2,-15.1%
3,COc1cc(/C=N\Nc2nc(-c3cccs3)c(NC(C)=O)s2)ccc1O,-5.81%
4,O=S(=O)(c1cccc(C(F)(F)F)c1)N1CCN(c2cnccn2)CC1,-12.8%
5,CCCNc1c(N)c(=O)c1=O,2.64%
6,O=C(C1=C(O)C(=O)N(c2ncccn2)C1c1cccs1)c1ccco1 (stereo not drawn),65.7% (active)
7,Cc1oc2c(c1C(=O)N1CCOCC1)C(=O)c1ccccc1C2=O,-10.1%
8,O=C(Nc1cccnc1)c1ccc(Cl)c([N+](=O)[O-])c1,-3.95%
9,N#Cc1cccc(Nc2c3c(nc4ccccc24)CCCC3)c1,5.27%
10,Nc1[nH]c(=S)nc2nc(-c3ccccc3)c(-c3ccccc3)nc12,-1.95%
11,Cn1c(=O)n(C)c2cc(/C=N/NC(=O)c3cccc(Br)c3)ccc21,-5.32%
12,COc1cccc(C(=O)Nc2ccc(N3CCCC3)cc2)c1,-3.03%
13,CCN(CC(=O)Nc1ccc(S(=O)(=O)N2CCCC2)cc1)CC(=O)Nc1cccc(OC)c1,-7.32%
14,Cc1ccc(NC(=S)Nc2ncccc2C)c(C)c1,-9.14%
15,COC(=O)C1=C(C)Nc2ncnn2C1c1ccco1 (stereo not drawn),6.95%
16,CCOCCCNC(=S)N1CCC(NC(=O)C2CCCCC2)CC1,-2.69%
17,CCOC(=O)N/N=C1\CC(C)S(=O)(=O)c2ccc(Cl)cc21 (stereo not drawn),0.18%
18,O=C(Nc1nnc(Cc2ccc(Cl)cc2)s1)c1ccncc1,0.5%
19,CNC(=O)c1ccsc1NC(=O)c1ccc(S(=O)(=O)N2CCc3ccccc32)cc1,0.14%
20,CCOC(=O)c1cc2n(c1N)-c1ccccc1C2=O,157% (active)
21,CCN(CC)C(=O)Oc1ccc(Br)cc1C(=O)Nc1ccc(F)c(Cl)c1,-10.6%
22,COc1ccc([N+](=O)[O-])cc1NC(=O)c1ccc(N(Cc2ccccc2C)S(C)(=O)=O)cc1,-6.7%

row,SMILES,inhibition
1,Cc1cccc(N)c1SC1CCCCC1O (stereo not drawn),-8.15%
2,O=C1c2ccccc2-c2ncnc3c(N4CCOCC4)cc(N4CCOCC4)c1c23,51.8% (active)
3,Cc1occc1C(=O)N1CCCc2ccccc21,-1.51%
4,O=C(O)CS/C(=C\c1ccc(F)cc1)c1nc2ccccc2s1,-2.63%
5,O=C(Cc1ccc(Br)cc1)N1CCN(c2ccccn2)CC1,4.9%
6,O=C(Nc1ccnc(-c2ccncc2)n1)c1cccs1,-5.75%
7,COc1ccc(-n2cnnc2SCC(=O)Nc2cccc([N+](=O)[O-])c2)cc1,6.38%
8,O=C(/C=C/c1cn(-c2ccccc2)nc1-c1ccc2c(c1)OCCO2)NCCCN1CCOCC1,-12.9%
9,O=C(Nc1ccc([N+](=O)[O-])cc1)C1CC12CCC2 (stereo not drawn),18.7%
10,COc1ccc(/C=N/n2c(C)cc(C)cc2=O)cc1,1.02%
11,Cc1cc(SCC(=O)NCCN2C(=O)CSC2=O)nc2ccccc12,-6.4%
12,C=CCn1c(SCC(=O)Nc2nc3ccccc3s2)nnc1-c1ccccc1O,-0.36%
13,CCNC(=O)CC1C(=O)N(c2ccc(OC)cc2)C(=S)N1CCc1ccncc1 (stereo not drawn),-17.4%
14,COC(=O)CCCC1=CC2=CC(=O)C(C)(OC(=O)c3cccs3)C(=O)C2=CN1c1cccc(C#N)c1 (stereo not drawn),78% (active)
15,O=C(NC1CC1)C1=C[C@H](c2c[nH]c3ccccc23)C[C@H](OCc2ccc(CO)cc2)O1,-3.29%
16,C=CCn1c(CSc2nc3ccccc3s2)nnc1SCC(=O)NCc1ccco1,50.6% (active)
17,CCOc1ccc2nc(N3CCCN(C(=O)Nc4ccccc4C)CC3)c(C#N)cc2c1,53.8% (active)
18,COc1cc(C(CCN2CCN(c3ccccc3)CC2)c2c(OC)cc(OC)c3ccc(=O)oc23)cc(OC)c1OC (stereo not drawn),-16.3%
19,COc1ccc(N2C(=O)c3cccc4cccc(c34)C2=O)nn1,15.4%
20,CCOC(=O)/C(C#N)=C/c1ccc(N2CCN(Cc3ccccc3)CC2)cc1,128% (active)
21,CCCCCC(=O)Nc1ccc(C(=O)N/N=C/c2ccc([N+](=O)[O-])cc2)cc1,-19.6%
22,CCOc1ccc(/C=C(/NC(=O)c2ccccc2)C(=O)NCCC(=O)O)cc1,8.99%

row,SMILES,inhibition
1,Cc1cccc(N=Nc2c(O)[nH]c3ccc(F)cc23)c1,51.7% (active)
2,COc1ccccc1NC(=O)C[n+]1ccccc1,-3.15%
3,COC(=O)Cn1nc(-c2ccccc2)c2cc(Cl)ccc21,-7.25%
4,O=C(N/N=C/c1ccc(OCc2ccccc2)cc1)c1ccc(O)cc1,-4.07%
5,CSc1cc(C)n(-c2ccccc2C)c(=S)c1C(C)=O,-23.5%
6,Cc1cc(C(=O)N/N=C/c2ccc(N3CCOCC3)cc2)c(C)o1,-16.3%
7,CC(=O)Nc1ccc(NS(=O)(=O)c2cc(C)sc2C)cc1,15.2%
8,COCCn1c(Cc2cccn2C)nnc1SCC(=O)Nc1nccs1,0.89%
9,CCOc1cccc(=O)c2c(C)n(CC3CCCO3)c(C)c12 (stereo not drawn),14.8%
10,COc1ccc(N2CCN(C(=O)/C(C#N)=C/c3ccccc3)CC2)cc1,-19%
11,COc1ccc(-c2nc(CS(=O)CC(=O)NCc3ccccn3)c(C)o2)cc1 (stereo not drawn),117% (active)
12,CCN(CC)c1ccc2oc(=O)c(C)nc2c1,51.1% (active)
13,Cc1cccc2cc3c(N)c(C(=O)N4CCCc5ccccc54)sc3nc12,88.5% (active)
14,COc1ccc2nc(N3CCCC(O)C3)c(C#N)cc2c1 (stereo not drawn),46.9%
15,CC(C)OC(=O)CN1C(=O)C(=O)c2ccccc21,-5.73%
16,Cc1ccc(S(=O)(=O)Nc2nc3ccccc3nc2N2CCc3ccccc3C2)cc1,8.67%
17,CCOC(=O)c1c(NC(=O)CNC2CCCc3ccccc32)sc(C(N)=O)c1C (stereo not drawn),-9.07%
18,Cc1cc(N2CCN(S(=O)(=O)c3ccc(C)c(C)c3)CC2)c2ccccc2n1,12.3%
19,O=C(COc1ccc(/C=N/NC(=O)c2ccc(O)cc2)cc1)Nc1ccc([N+](=O)[O-])cc1,77.5% (active)
20,CCCCN1C(=O)CC(N2CCOCC2)C1=O (stereo not drawn),-40.1%
21,Cc1no[n+]([O-])c1COc1ccccc1/C=C1\NC(=S)NC1=O,-22.4%
22,COc1ccc(-c2nc(CS(=O)CC(=O)N3CCc4ccccc4C3)c(C)o2)cc1 (stereo not drawn),-1.18%

# Source: PubChem BioAssay AID1085 (Emory University Molecular Libraries Screening Center, 2008)
